Assay outcomes (PubChem)
KB-3-1 tox – KB-3-1 parental cell cytotoxicity; KB-3-1 viability, CellTiter-Glo ATP luminescence, 72 h; Potency, µM (series often up to 46.1 µM), most hits filed as cytotoxic; 400,000 tested, 1.4% active; further: on the % scale 0 is the no-effect control and ±100 the full control effect; nearly all actives have a fitted effect of over 60% in size
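KB-3-1 cells, DMEM (no phenol red) + 10% FBS; compound by pin transfer, 72 h, 37 °C. Readout: CellTiter-Glo luminescence after 10 min. Data normalized, curve-fitted.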
KB-V1 cytotox – KB-V1 MDR subline cytotoxicity; Potency, µM (top dose mostly 46.1 µM), actives largely listed as cytotoxic; KB-V1 MDR cells viability, CellTiter-Glo, 72 h; 400,000 tested, 3.4% active; further: on the % scale 0 is the no-effect control and ±100 the full control effect; nearly all actives have a fitted effect of over 60% in size
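Drug-selected KB-V1 cells, grown in DMEM lacking phenol red with 10% FBS, receive compound titrations; after three days at 37 degrees C, surviving cell ATP is quantified by CellTiter-Glo luminescence and responses normalized and curve-fitted.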
MCF10A rereplic – DNA re-replication induction in MCF 10a cells; 350,000 tested, 2.9% active; MCF 10A DNA re-replication, Hoechst nuclear intensity, 48 h; Potency, µM (highest dose often 46.1 µM), without a hit: at the top dose activity, positive = re-replication, most hits filed as activators; further: % of control where 0% means no effect; nearly all actives have a fitted effect of over 50% in size
SW480 rerep – induces DNA re-replication in SW480 colon adenocarcinoma cells; SW480 DNA re-replication, Hoechst DNA content imaging, 48 h; Potency, µM (titrated, usually from 46.1 µM), without a hit: at the top dose re-replication activation, actives largely listed as activators; 340,000 tested, 1.8% active; AID 624297; further: % of control where 0% means no effect; nearly all actives have a fitted effect of over 55% in size
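Image-based read-out: total Hoechst fluorescence of nuclei (405 nm excitation, 500-530 nm emission), with hits raising the fraction of high-intensity nuclei. SW480 colon cells incubated 48 hr with compounds at 37 C.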
PINK1 modulator – PINK1 expression modulation; PINK1 immunofluorescence, high-content cytometry, 24 h; 410,000 tested, 0.2% active; Potency, µM (doses to about 76.6 µM), inactives show top-dose activation (PINK1 increase), most hits filed as activators; active means well fitted activation curve with a large enough effect; inconclusive means small, poorly fitted or top-dose-only effect; cell line not stated here; further: % of control where 0% means no effect; nearly all actives have a fitted effect of over 65% in size
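Stable cell line, 250 cells/well, 12 h attachment; compounds pinned at 5 concentrations, 24 h; CCCP control. Fixed with nuclear dye, primary antibodies 12 h at 10 degrees C, secondary plus cell stain; laser-scanning cytometer read.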
TSG101-PTAP inh – blocks PTAP/TSG101 interaction to inhibit HIV-1 budding; Q99816; Fluorescence polarization, FITC-PTAP peptide / Tsg101 binding; Potency, µM (series often up to 115 µM), without a hit: at the top dose activity change, negative = inhibition, hits mostly inhibitors; 340,000 tested, under 10 active; active means well fitted inhibition curve with a large enough effect in the main read-out, with a control signal flat, not every such curve was filed as active; inconclusive means small, poorly fitted or top-dose-only effect, or effect the other way, or a change in a side signal; inactive means no such curve, though single readings can be large or run the other way; further: % of control where 0% means no effect
Target sequence (Q99816 whole entry, looked up): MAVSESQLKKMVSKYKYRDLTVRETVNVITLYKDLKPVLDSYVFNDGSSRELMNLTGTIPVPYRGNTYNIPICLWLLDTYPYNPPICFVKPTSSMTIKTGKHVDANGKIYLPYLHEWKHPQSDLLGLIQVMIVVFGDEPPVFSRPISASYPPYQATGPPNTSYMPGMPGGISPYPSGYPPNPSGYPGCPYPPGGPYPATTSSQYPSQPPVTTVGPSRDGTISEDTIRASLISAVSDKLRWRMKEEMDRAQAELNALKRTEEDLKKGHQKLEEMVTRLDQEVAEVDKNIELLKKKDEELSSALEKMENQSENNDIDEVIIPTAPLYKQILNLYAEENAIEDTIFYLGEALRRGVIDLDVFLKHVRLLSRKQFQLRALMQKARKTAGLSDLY
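Fluorescence anisotropy tracks displacement of a FITC-tagged PTAP peptide (50 nM) from the Tsg101 binding domain (10 uM), following a 20 min room-temperature incubation at pH 7.5.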
The depositor's hits bear a star; i = inactive; u = inconclusive; x = no result shown; [ ] = dose if it differs, or a comment. Shown are actives, neighbours in structure and some others; about 6.8% of the full set was active somewhere. Unless noted, the call rests on the fitted dose curve; in most records, active means well fitted curve in the direction sought with a large enough effect; inconclusive means small, poorly fitted or top-dose-only effect, or another doubt; inactive means no such curve, though single readings can be large; an effect the other way counts as inactive or inconclusive. Potency means the concentration at half of the fitted maximal effect.

SMILES	KB-3-1 tox	KB-V1 cytotox	MCF10A rereplic	SW480 rerep	PINK1 modulator	TSG101-PTAP inh
COc1ccc(-c2cc(C(F)F)nn2-c2ccc(S(N)(=O)=O)cc2)cc1F	x	x	-3%	1%	x	x
O=C(O)c1cc(NN=C2CCN(Cc3ccccc3)CC2)ccc1Cl	i	i	1%	4%	0%	1%
Cc1ccc(N/C=C/C(=O)c2cccs2)cc1	i	i	2%	-4%	0%	-2%
COc1ccc2[nH]c(-c3cccc(F)c3)cc(=O)c2c1	0.41µM*	u	1.3µM*	0.73µM*	7%	1%
Cc1ccc(CSc2nccc(-c3c(C)nc4ccccn34)n2)cc1	18µM*	6.5µM*	3.7µM*	u	3%	0%
CC(C)c1ccc(CNc2nc(-c3ccco3)nn2S(=O)(=O)c2ccc(F)cc2)cc1	u	i	x	x	2%	x
CN1CCN(NC(=O)c2cccc(C(F)(F)F)c2)CC1	i	i	-2%	5.8µM*	4%	-5%
O=C(NCCN1CCN(c2ccccc2F)CC1)c1cccn2c(=O)c3ccccc3nc12	i	u	5.2µM*	12%	2%[38.3 µM]	-1%
Cc1cccc2sc(NNC(=O)c3ccc(S(=O)(=O)N4CC(C)CC(C)C4)cc3)nc12 (stereo not given)	u	i	u	9.2µM*	40µM*	-6%
O=C1Nc2c(c(=O)[nH]c(=O)n2-c2ccccc2)C(C(F)(F)F)(C(F)(F)F)N1	u	i	11%	2%	3%[38.3 µM]	-3%
CCOC(=O)Cn1cc2c(c1-c1ccc(Cl)cc1)c(=O)n(C)c(=O)n2C	i	i	x	x	0%	x
COc1ccc2nc(SCC(=O)NCC3CCCO3)c(C#N)cc2c1 (stereo not given)	i	u	23µM*	-4%	8%	2%
COc1cccc(/C=C2/SC(=S)N(CCC(=O)N3CCOCC3)C2=O)c1	16µM*	u	u	9%	14%	1%
CCOc1ccc(N(C)S(=O)(=O)c2ccc(-c3cc(C)no3)s2)cc1	5.8µM*	u	4.6µM*	9.2µM*	4%	-8%
CC1=C(C(=O)N(C)C)C(c2ccc(N3CCOCC3)cc2)NC(=O)N1 (stereo not given)	i	i	0.92µM*	18µM*	0%	-1%
O=C(CCNS(=O)(=O)c1cccc2nonc12)NC1CCCc2ccccc21 (stereo not given)	i	23µM*	18%	6%	-3%	-1%
Cc1ccc2cn[nH]c2c1NC(=S)NC(=O)c1ccccc1	i	21µM*	4%	0%	-5%	-1%
COc1ccc(CN2C(=O)c3ccccc3C(/C=N\OCc3ccc(C)cc3)C2=O)cc1 (stereo not given)	21µM*	u	-6%	0%	u	0%
CCOC(=O)CCc1c(C)c2ccc3c(c2oc1=O)CN(CCCO)CO3	i	i	7.3µM*	u	0%	-2%
CCc1nn2c(-c3ccco3)ccnc2c1-c1ccc(F)cc1	i	u	x	x	1%	x
CNc1sc(C(=O)c2cccs2)c(N)c1-c1nc2ccccc2s1	i	i	u	2%[9.22 µM]	1%	-3%
CC(NC1CCCC1)C(=O)Nc1ccccc1-c1ccccc1 (stereo not given)	i	12µM*	20%	-1%	-1%	0%
CC(=O)c1ccc(F)c(-c2cc(C)cc3c2OC(CNC(=O)c2cccnc2)C3)c1 (stereo not given)	x	x	x	x	0%	x
COc1ccc2ccccc2c1/C=N/NC(=O)c1nnn(-c2nonc2N)c1C(C)C	i	u	u	-7%	1%	0%
CCOC(=O)c1c(-c2ccc(OC)cc2)oc2cc(Br)c(O)cc12	i	i	15µM*	0%	7%	-8%
SMILES	KB-3-1 tox	KB-V1 cytotox	MCF10A rereplic	SW480 rerep	PINK1 modulator	TSG101-PTAP inh
COc1cc(NC(=O)CN2CCN(CC(=O)Nc3ccc(F)cc3)CC2)cc(OC)c1	x	x	x	x	1%	x
CCOCCCn1c(=N)c(S(=O)(=O)c2ccccc2)cc2c(=O)n3cc(C)ccc3nc21	i	u	8.2µM*	5.8µM*	u	-4%
Cc1ccc2nc(N3C(=O)C(O)=C(C(=O)c4ccco4)C3c3ccc(C)o3)sc2c1 (stereo not given)	i	i	21µM*	u	0%	3%
CCN(CC)c1ccc(N=Cc2ccc([N+](=O)[O-])o2)cc1	18µM*	i	23µM*	2.3µM*	10%	-2%
N#C/C(=N\Nc1ccc(Cl)cc1)C(=O)c1ccccc1	u	i	23µM*	10%	u	-7%
COc1cc(/C=C(/C#N)C(=O)NCCc2c[nH]c3ccccc23)ccc1OCc1ccccc1F	u	u	5.2µM*	3.3µM*	8%[38.3 µM]	0%
O=C(O)c1cc(N/N=C/c2ccc(OCc3ccccc3)cc2)ccc1Cl	i	i	u	-1%	0%	-4%
CCN(CC)c1ccc(C=Nc2ccccc2C)c(O)c1	i	u	2%	u	1%	-1%
CCOC(=O)c1sc2ccccc2c1S(=O)(=O)Nc1cc(OC)ccc1OC	i	i	x	x	0%	x
O=S(=O)(c1ccc(Cl)cc1)c1nc(-c2cccs2)oc1SCc1ccccc1F	i	i	x	x	-1%	x
O=C(NC1CCCCC1)C(c1ccco1)N(C(=O)c1csnn1)C1CCCC1 (stereo not given)	i	16µM*	0%	-5%	1%	-5%
CCN(CC(=O)Nc1ccc(OC)cc1)C(=O)c1oc2c(Cl)cccc2c1C	i	i	17%	41%	10%	0%
O=C(CSc1ncc2c(n1)-c1ccccc1N(Cc1ccc(F)cc1)S2(=O)=O)c1ccc(Cl)cc1	i	i	x	x	2%	x
O=C(NCc1ccc(F)cc1)C1CCC(CNS(=O)(=O)c2cccs2)CC1 (stereo not given)	i	u	0%	-10%	10%	0%
COC(=O)c1ccc(C2C=C(c3ccc(Cl)cc3)Nc3nc4ccccc4n32)cc1 (stereo not given)	i	i	x	x	6%	x
CC(C)n1nc(C(=O)OCC(=O)N2CC(=O)Nc3ccccc32)c2ccccc2c1=O	i	i	-7%	-2%	1%	-5%
CC(C)OCCCNC(=O)c1c(N)n(/N=C/c2cccs2)c2nc3ccccc3nc12	i	u	8.2µM*	u	1%	0%
O=C(Nc1ccccc1)c1ccc2c(O)c(S(=O)(=O)c3ccc(Cl)cc3)c(=O)[nH]c2c1	i	i	x	x	-1%	x
Cc1ccc(C(=O)NCC(c2ccco2)S(=O)(=O)c2ccc(Cl)cc2)cc1C (stereo not given)	i	i	x	x	1%	x
O=[N+]([O-])c1cnc2ccccc2c1	i	i	-2%	-139%	-1%	1%
COc1cc(C(=O)Nc2cc(C)c(O)c(-c3nc4cc(Cl)ccc4o3)c2)cc(OC)c1OC	7.3µM*	i	x	x	19%	x
COc1ccccc1NS(=O)(=O)c1cc(NC(=O)c2ccc(Cl)nc2)ccc1N1CCCC1	i	4.1µM*	11%	8%	2%	-1%
